# According to the supplement of paper PMC13380429:
# Tests used:
# [1] = system: Vero E6 infected with SARS-CoV-2; experiment: morphology score (similarity to uninfected cells); higher = more like uninfected cells; conditions: 24 h
# [2] = system: Vero E6 infected with SARS-CoV-2; experiment: SARS-CoV-2 infection rate relative to infected DMSO; higher = more infection, active = 60 or less; conditions: 24 h
Compound,morphology score [1],SARS-CoV-2 infection rate [2]
CC(=O)OCC1=C(C(=O)O)N2C(=O)[C@@H](NC(=O)CS/C(=N/C(C)C)NC(C)C)[C@H]2SC1 [cefathiamidine] (10 µM),0.162,92% (inactive)
Cc1ccc(-c2ncc(Cl)cc2-c2ccc(S(C)(=O)=O)cc2)cn1 [etoricoxib] (10 µM),-0.139,114% (inactive)
CCCCC1=NC2(CCCC2)C(=O)N1Cc1ccc(-c2ccccc2-c2nnn[nH]2)cc1 [irbesartan] (10 µM),0.0469,96.5% (inactive)
CN1CCN(C(=O)C2C(C(=O)O)[C@H]3CC[C@@H]2O3)CC1 (some centres not stated) (10 µM),0.0648,110% (inactive)
CCCCOCCOc1nc(-c2ccc(C(=O)O)c(F)c2)sc1C (10 µM),-0.127,108% (inactive)
Cc1ccc(C(=O)c2cc(O)c(O)c([N+](=O)[O-])c2)cc1 [tolcapone] (10 µM),0.192,110% (inactive)
Cc1noc(NS(=O)(=O)c2ccc(N)cc2)c1C [sulfafurazole] (10 µM),0.1,100% (inactive)
CCCSc1nc(N[C@@H]2C[C@H]2c2ccc(F)c(F)c2)c2nnn([C@@H]3C[C@H](OCCO)[C@@H](O)[C@H]3O)c2n1 [ticagrelor] (10 µM),-0.0229,104% (inactive)
CC(C)n1cnc2c(NCCc3ccc(O)cc3)nc(-c3csc4ccccc34)nc21 [stemregenin-1] (10 µM),0.692,67% (inactive)
COc1ccc(CCN(C)CCCN2CCc3cc(OC)c(OC)cc3CC2=O)cc1OC [zatebradine] (10 µM),-0.00282,112% (inactive)
CCCCCCCCCC(=O)OCCN1CCN(CCCN2c3ccccc3Sc3ccc(C(F)(F)F)cc32)CC1 [fluphenazine-decanoate] (10 µM),-0.147,112% (inactive)
CC1=CC(=C(c2ccc(N)cc2)c2ccc(N)cc2)C=CC1=N [basic-fuchsin] (0.833333 µM),0.163,97.5% (inactive)
CNC(=O)c1ccccc1Sc1ccc2c(/C=C/c3ccccn3)n[nH]c2c1 [axitinib] (10 µM),0.563,80.5% (inactive)
CCCCCCCCCCCC1=C(O)C(=O)C=C(O)C1=O [embelin] (10 µM),-0.0413,106% (inactive)
C[N+](C)(C)[C@@H](Cc1c[nH]c(=S)[nH]1)C(=O)O [L-ergothioneine] (10 µM),0.0598,99% (inactive)
Cc1nc(C)c(C)nc1C [chuanxiongzine] (10 µM),-0.146,118% (inactive)
CCn1ccnc1CC1COc2ccccc2O1 (configuration not stated) [imiloxan] (10 µM),-0.00924,99% (inactive)
CC[C@H]1OC(=O)C[C@@H](O)[C@H](C)[C@@H](O[C@@H]2O[C@H](C)[C@@H](O[C@H]3C[C@@](C)(O)[C@@H](O)[C@H](C)O3)[C@H](N(C)C)[C@H]2O)[C@@H](CC=O)C[C@@H](C)C(=O)/C=C/C(C)=C/[C@@H]1CO[C@@H]1O[C@H](C)[C@@H](O)[C@@H](OC)[C@H]1OC (0.833333 µM),-0.000376,81% (inactive)
N=C(N)N [guanidine] (0.833333 µM),-0.293,118% (inactive)
CC(=O)Nc1ccccc1 [acetanilide] (10 µM),0.174,102% (inactive)
CCOC(=O)[C@@H](C)Oc1ccc(Oc2nc3ccc(Cl)cc3o2)cc1 [fenoxaprop-p-ethyl] (10 µM),-0.0825,106% (inactive)

Compound,morphology score [1],SARS-CoV-2 infection rate [2]
O=C(O)c1ccccc1 [benzoic-acid] (10 µM),0.0363,110% (inactive)
C#C[C@]1(O)CC[C@H]2[C@@H]3CCC4=CC(=O)CCC4=C3C=C[C@@]21CC [gestrinone] (10 µM),0.0853,103% (inactive)
COC(=O)N1CC[C@@H]2[C@H]1CCC[C@@]2(O)C#Cc1cccc(C)c1 [mavoglurant] (10 µM),-0.125,112% (inactive)
O=C(O)Cn1c2c(c3cc(F)ccc31)CN(C(=O)c1cccc3ccccc13)CC2 [setipiprant] (10 µM),-0.161,108% (inactive)
CCOC(=O)[C@H](CCc1ccccc1)N[C@@H](C)C(=O)N1Cc2cc(OC)c(OC)cc2C[C@H]1C(=O)O [moexipril] (10 µM),0.183,90% (inactive)
O=c1c(O)c(-c2ccc(O)cc2)oc2cc(O)cc(O)c12 [kaempferol] (10 µM),0.215,108% (inactive)
Cc1cc(C)c2c(c1)[C@@H](N(Cc1cc(C(F)(F)F)cc(C(F)(F)F)c1)c1nnn(C)n1)CCCN2C[C@H]1CC[C@H](C(=O)O)CC1 [evacetrapib] (10 µM),0.0498,97% (inactive)
NNC(=O)c1ccncc1 [isoniazid] (10 µM),-0.115,111% (inactive)
Nc1ccccc1S(N)(=O)=O [2-aminobenzenesulfonamide] (10 µM),-0.162,108% (inactive)
O=C1[C@H](Cc2ccc(O)cc2)N2C(=O)CCN(C(=O)NCc3ccccc3)[C@H]2CN1Cc1cccc2ccccc12 (10 µM),0.0761,93% (inactive)
CO/N=C(\C(=O)N[C@@H]1C(=O)N2C(C(=O)O)=C(COC(N)=O)CS[C@H]12)c1ccco1 (10 µM),0.0841,98.5% (inactive)
CCn1c(=O)/c(=C2\Sc3ccccc3N2C)s/c1=C\c1cccc[n+]1CC (10 µM),0.136,106% (inactive)
"COc1ccc2c(c1OC)C(=O)O[C@@H]2[C@H]1c2cc3c(cc2CCN1C)OCO3 [hydrastine-(1R,9S)] (10 µM)",-0.0178,108% (inactive)
COc1cc(N)c(Cl)cc1C(=O)NC1CN2CCC1CC2 (configuration not stated) [zacopride] (10 µM),0.169,89% (inactive)
CC(C)=CCC/C(C)=C/CC/C(C)=C/CSc1ccccc1C(N)=O [farnesyl-thiosalicylic-acid-amide] (10 µM),0.012,110% (inactive)
N[C@@H](C(=O)O)c1ccc(C(=O)O)c(C(=O)O)c1 (racemic) (10 µM),0.105,98.2% (inactive)
N[C@@H]1CCN(c2cccnc2)C1 (10 µM),0.0226,102% (inactive)
C[C@@H]1COC(Nc2ccc3ncnc(Nc4ccc(OCc5nccs5)c(Cl)c4)c3c2)=N1 (10 µM),-0.156,97% (inactive)
Nc1ncnc(Nc2ccc(Cl)cc2)n1 [chlorazanil] (10 µM),0.133,106% (inactive)
C#Cc1cncc([C@@H]2CCCN2C)c1 [altinicline] (10 µM),0.0585,98.5% (inactive)
CC(C)C(N)=O [isobutyramide] (10 µM),0.073,111% (inactive)

Compound,morphology score [1],SARS-CoV-2 infection rate [2]
C[C@H](O)[C@H](O)[C@H]1CNc2nc(N)[nH]c(=O)c2N1 [sapropterin] (10 µM),-0.0335,95.5% (inactive)
Cc1cc(SCc2sc(-c3ccc(C(F)(F)F)cc3)nc2C)ccc1OCC(=O)O (10 µM),0.0978,98.5% (inactive)
CN1CCCC(CN2c3ccccc3Sc3ccccc32)C1 (configuration not stated) [mepazine] (10 µM),0.538,60.5% (inactive)
N#Cc1ccc(N2CCN(C(=O)COc3ccc4[nH]cc(CCN)c4c3)CC2)cc1 [donitriptan] (10 µM),-0.0047,100% (inactive)
O=C1c2c(O)cc(O)cc2O[C@H](c2ccc(O)c(O)c2)[C@H]1O [taxifolin] (10 µM),0.187,99.5% (inactive)
COc1ccnc(C[S+]([O-])c2nc3cc(OC(F)F)ccc3[nH]2)c1OC (configuration not stated) [pantoprazole] (10 µM),-0.142,104% (inactive)
Cc1sc2c(c1C)C(c1ccc(Cl)cc1)=N[C@@H](CC(=O)Nc1ccc(OCCOCCOCCOCCNc3cccc4c3C(=O)N(C3CCC(=O)NC3=O)C4=O)cc1)c1nnc(C)n1-2 (some centres not stated) (10 µM),-0.0682,100% (inactive)
COc1[nH]c2ccc(F)cc2c1C(=O)OCC1CCN(CCNS(C)(=O)=O)CC1 (10 µM),0.0361,106% (inactive)
CCCCCCCCCCCC[N+](C)(C)CCOc1ccccc1 [domiphen] (10 µM),0.0254,87% (inactive)
Cc1ccc(S(=O)(=O)Nc2ccc3c(c2)c(C(=O)C(F)(F)F)cn3CC(=O)N[C@@H](CC(C)C)C(=O)O)cc1 (10 µM),0.0604,104% (inactive)
Cc1cc(Nc2cc(CN3CCOCC3)c3nc(C)c(Cc4ccc(Cl)cc4F)n3n2)n[nH]1 (0.833333 µM),-0.0116,107% (inactive)
NS(=O)(=O)Nc1ncnc(OCCOc2ncc(Br)cn2)c1-c1ccc(Br)cc1 (10 µM),0.0685,120% (inactive)
C[C@@H](Nc1cc(F)cc(F)c1)c1cc(C(=O)N(C)C)cc2c(=O)cc(N3CCOCC3)oc12 (10 µM),-0.225,122% (inactive)
O=C1c2ccccc2-c2n[nH]c3cccc1c23 [pyrazolanthrone] (10 µM),0.0961,106% (inactive)
C[N+]12CCCCC1CCC(=C(c1cccs1)c1cccs1)C2 (configuration not stated) [tiquizium] (10 µM),0.138,93.5% (inactive)
COc1cc(N)c(Cl)cc1C(=O)OCCN1CCCCC1 (10 µM),0.128,110% (inactive)
CC(C)(O)[C@@H]1[C@H]2OC(=O)[C@@H]1[C@]1(O)C[C@H]3O[C@]34C(=O)O[C@H]2[C@]14C [picrotin] (10 µM),0.0343,111% (inactive)
CN(C)C(=O)CCSC(SCCC(=O)O)c1cccc(/C=C/c2ccc3ccc(Cl)cc3n2)c1 (configuration not stated) (10 µM),0.011,108% (inactive)
O=C(O)/C=C1\CCCc2ccccc2[C@H]1O (racemic) (10 µM),0.0116,100% (inactive)
